Results reported in PubChem BioAssay (Tox21).
Records with an inconclusive call do not appear. Activity calls are given as the source filed them. The call rests on the fitted dose curve; in most records, active means well fitted curve in the direction sought with a large enough effect in the repeat runs; inconclusive means weak or mixed curves; inactive means no such curve, though single readings can be large; an effect the other way counts as inactive or inconclusive.

Experiments:
[1] = A CellTox Green Cytotoxicity Assay to monitor cytotoxicity in HEK293 cells - 32 hour (AID 1224881); further: nearly all actives have a fitted effect of over 40% in size; further: potency means the concentration at half of the fitted maximal effect
Summary of the method: (§1)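 Homogeneous no-lysis format: HEK293 cell suspension mixed with CellTox Green reagent, seeded, incubated 5 h at 37 C/5% CO2, then dosed by pintool with compound in DMSO.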

[2] = A CellTox Green Cytotoxicity Assay to monitor cytotoxicity in HepG2 cells - 0 hour (AID 1224882); further: nearly all actives have a fitted effect of over 35% in size; further: potency means the concentration at half of the fitted maximal effect
Summary of the method: (§2)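 Fluorescent DNA-binding dye, 600 HepG2 cells/well, 5 h preincubation then compound in DMSO; same plates read at 0–40 h, 37 C.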

[3] = A CellTox Green Cytotoxicity Assay to monitor cytotoxicity in HepG2 cells - 32 hour (AID 1224883); further: nearly all actives have a fitted effect of over 50% in size; further: potency means the concentration at half of the fitted maximal effect
Summary of the method: as §2

[4] = A CellTox Green Cytotoxicity Assay to monitor cytotoxicity in HEK293 cells - 8 hour (AID 1224884); further: nearly all actives have a fitted effect of over 35% in size; further: potency means the concentration at half of the fitted maximal effect
Summary of the method: as §1

[5] = qHTS RealTime-Glo MT Cell Viability Assay in HepG2 cells - 16 hour (AID 1224885); further: nearly all actives have a fitted effect of over 50% in size; further: potency means the concentration at half of the fitted maximal effect
Summary of the method: (§3)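 Tox21 10K library screened in qHTS format on HepG2 cells carrying RealTime-Glo reagents. Compounds were added after a 5 h preincubation, and the luminescent signal from continuous culture was measured repeatedly during 40 h treatment.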

[6] = qHTS RealTime-Glo MT Cell Viability Assay in HEK293 cells - 24 hour (AID 1224886); further: nearly all actives have a fitted effect of over 50% in size; further: potency means the concentration at half of the fitted maximal effect; on activity change, negative = cytotoxicity: top concentration of the series differs between compounds
Summary of the method: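 Luminescence generated by NanoLuc from substrate produced by living HEK293 cells served as the viability signal. Each value reflects the reading at its stated time point during continuous 40 h compound exposure at 37 C.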

[7] = qHTS RealTime-Glo MT Cell Viability Assay in HEK293 cells - 8 hour (AID 1224887); further: nearly all actives have a fitted effect of over 50% in size; further: potency means the concentration at half of the fitted maximal effect; on activity change, negative = cytotoxicity: top concentration of the series differs between compounds
Summary of the method: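 Measured as luminescence from the same continuously cultured HEK293 wells at successive time points (0, 8, 16, 24, 32, 40 h) after compound addition. Reagent present from seeding; dosing at 5 h; incubation 37 C.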

[8] = A CellTox Green Cytotoxicity Assay to monitor cytotoxicity in HEK293 cells - 16 hour (AID 1224888); further: nearly all actives have a fitted effect of over 35% in size; further: potency means the concentration at half of the fitted maximal effect
Summary of the method: as §1

[9] = qHTS RealTime-Glo MT Cell Viability Assay in HepG2 cells - 0 hour (AID 1224889); further: nearly all actives have a fitted effect of over 50% in size
Summary of the method: as §3

[10] = A CellTox Green Cytotoxicity Assay to monitor cytotoxicity in HepG2 cells - 8 hour (AID 1224890); further: nearly all actives have a fitted effect of over 45% in size; further: potency means the concentration at half of the fitted maximal effect
Summary of the method: as §2
On the % scale 0 is the no-effect control and ±100 the full control effect.

CCCCCOC(=O)CCCC
inactive: Potency [1] | Potency [2] | Potency [3] | Potency [4] | Potency [5] | Potency [6] | Potency [7] | Potency [8] | Potency [9]

O=C(Nc1ccc(Oc2ccc(Cl)cc2)c(Cl)c1)c1cc(I)cc(I)c1O
inactive: Potency [1] | Potency [2] | Potency [3] | Potency [4] | Potency [5] | Potency [6] | Potency [7] | Potency [8] | Potency [9] | Potency [10]

CCN(CC)CCNC(=O)c1c(C)[nH]c(/C=C2\C(=O)Nc3ccc(F)cc32)c1C
active: Potency [1] 23.9 µM | Potency [2] 21.3 µM | Potency [3] 10.7 µM | Potency [4] 23.9 µM | Potency [5] 21.3 µM | Potency [6] 9.52 µM | Potency [7] 21.3 µM | Potency [8] 23.9 µM
inactive: Potency [9]

CCCCc1oc2ccc(NS(C)(=O)=O)cc2c1C(=O)c1ccc(OCCCN(CCCC)CCCC)cc1
inactive: Potency [2]
active: Potency [1] 21.3 µM | Potency [3] 19 µM | Potency [4] 23.9 µM | Potency [5] 19 µM | Potency [6] 10.7 µM | Potency [7] 19 µM | Potency [8] 23.9 µM

Nc1ccc2cc(S(=O)(=O)O)cc(O)c2c1N=Nc1ccccc1C(F)(F)F
inactive: Potency [1] | Potency [2] | Potency [3] | Potency [4] | Potency [5] | Potency [6] | Potency [7] | Potency [8] | Potency [9] | Potency [10]

CCCCN1C(=O)[C@@H]([C@H](O)C2CCCCC2)NC(=O)C12CCN(Cc1ccc(Oc3ccc(C(=O)O)cc3)cc1)CC2
inactive: Potency [1] | Potency [2] | Potency [3] | Potency [4] | Potency [5] | Potency [6] | Potency [7] | Potency [8] | Potency [9]

O=[N+]([O-])c1ccccc1Nc1ccccc1
inactive: Potency [1] | Potency [2] | Potency [3] | Potency [4] | Potency [5] | Potency [6] | Potency [7] | Potency [8] | Potency [9]

O=C1C=CC(=O)N1c1ccc(Cc2ccc(N3C(=O)C=CC3=O)cc2)cc1
inactive: Potency [2] | Potency [9]
active: Potency [1] 19.5 µM | Potency [3] 9.77 µM | Potency [4] 54.9 µM | Potency [5] 12.3 µM | Potency [6] 13.8 µM | Potency [7] 21.9 µM | Potency [8] 49 µM | Potency [10] 17.4 µM

CCCCN1CCCC[C@H]1C(=O)Nc1c(C)cccc1C
inactive: Potency [1] | Potency [2] | Potency [3] | Potency [4] | Potency [5] | Potency [6] | Potency [7] | Potency [8] | Potency [9] | Potency [10]

O=C(O)c1ccc(Cl)c(Cl)c1
inactive: Potency [1] | Potency [2] | Potency [3] | Potency [4] | Potency [5] | Potency [6] | Potency [7] | Potency [8]

CCOC(=O)O[C@H](C)OC(=O)c1ccc2c(c1)cc(C(=O)NC1CCN(C(C)C)CC1)n2Cc1cc(-c2ccc(Cl)s2)on1
active: Potency [1] 18.2 µM | Potency [3] 11.5 µM | Potency [4] 51.3 µM | Potency [5] 12.9 µM | Potency [6] 11.5 µM | Potency [7] 11.5 µM | Potency [8] 45.8 µM | Potency [10] 18.2 µM
inactive: Potency [2] | Potency [9]

NC(=O)NS(=O)(=O)c1ccc(N)cc1
inactive: Potency [1] | Potency [2] | Potency [3] | Potency [4] | Potency [5] | Potency [6] | Potency [7] | Potency [8] | Potency [9] | Potency [10]

Clc1ccc2n[nH]nc2c1
inactive: Potency [1] | Potency [2] | Potency [3] | Potency [4] | Potency [5] | Potency [6] | Potency [7] | Potency [8] | Potency [9] | Potency [10]

O=C(c1ccc(O)cc1O)c1ccc(O)cc1O
inactive: Potency [1] | Potency [2] | Potency [3] | Potency [4] | Potency [5] | Potency [6] | Potency [7] | Potency [8] | Potency [9] | Potency [10]

CCCCCCCC[N+](CCCCCCCC)(CCCCCCCC)CCCCCCCC
inactive: Potency [2]
active: Potency [1] 15.5 µM | Potency [3] 21.8 µM | Potency [4] 24.5 µM | Potency [5] 24.5 µM | Potency [6] 6.15 µM | Potency [7] 12.3 µM | Potency [8] 21.8 µM

CCc1oc2ccccc2c1C(=O)c1cc(Br)c(O)c(Br)c1
inactive: Potency [1] | Potency [2] | Potency [3] | Potency [4] | Potency [5] | Potency [6] | Potency [7] | Potency [8]

O=C(OCC1CO1)C1CCCCC1C(=O)OCC1CO1 (configuration not stated)
inactive: Potency [1] | Potency [2] | Potency [3] | Potency [4] | Potency [5] | Potency [6] | Potency [7] | Potency [8] | Potency [9] | Potency [10]

CSc1ccc(/C=C2/C(C)=C(CC(=O)O)c3cc(F)ccc32)cc1
inactive: Potency [1] | Potency [2] | Potency [3] | Potency [4] | Potency [5] | Potency [6] | Potency [7] | Potency [8] | Potency [9]

CC(NN)c1ccccc1 (configuration not stated)
inactive: cytotoxicity increase [1] -15.1% [at 15.8 µM] | cytotoxicity [2] -2.26% [at 15.8 µM] | cytotoxicity increase [3] -12.7% [at 15.8 µM] | cytotoxicity increase [4] -1.23% [at 15.8 µM] | activity change, negative = cytotoxic [5] 0.634% [at 15.8 µM] | activity change, negative = cytotoxicity [6] -0.0571% [at 15.8 µM] | activity change, negative = cytotoxicity [7] -8.04% [at 15.8 µM] | activity change [8] -3.48% [at 15.8 µM, stronger effect = higher value] | activity change, negative = cytotoxicity [9] -3.22% [at 15.8 µM] | cytotoxicity increase [10] -3.04% [at 15.8 µM]

C/C=C(\C)C(=O)OCc1ccccc1
inactive: Potency [1] | Potency [2] | Potency [3] | Potency [4] | Potency [5] | Potency [6] | Potency [7] | Potency [8] | Potency [9] | Potency [10]
